Experiments:
Test in all cases: DAPPL (digital affinity profiling via proximity ligation, sequencing); 10 mM Tris-HCl pH 7.5, 50 mM NaCl, 1 mM DTT, 4% glycerol, room temperature, 30 min; GST-TFs on glutathione beads, 16-mer random dsDNA library, 0.1% formaldehyde crosslink after washing; high values mean tight binding
FLI1 = target: T1, FLI1 (Homo sapiens, UniProt Q01543 1-452); conditions: protein: recombinant; tags: N-terminal GST; dsDNA, one strand shown
T1 sequence: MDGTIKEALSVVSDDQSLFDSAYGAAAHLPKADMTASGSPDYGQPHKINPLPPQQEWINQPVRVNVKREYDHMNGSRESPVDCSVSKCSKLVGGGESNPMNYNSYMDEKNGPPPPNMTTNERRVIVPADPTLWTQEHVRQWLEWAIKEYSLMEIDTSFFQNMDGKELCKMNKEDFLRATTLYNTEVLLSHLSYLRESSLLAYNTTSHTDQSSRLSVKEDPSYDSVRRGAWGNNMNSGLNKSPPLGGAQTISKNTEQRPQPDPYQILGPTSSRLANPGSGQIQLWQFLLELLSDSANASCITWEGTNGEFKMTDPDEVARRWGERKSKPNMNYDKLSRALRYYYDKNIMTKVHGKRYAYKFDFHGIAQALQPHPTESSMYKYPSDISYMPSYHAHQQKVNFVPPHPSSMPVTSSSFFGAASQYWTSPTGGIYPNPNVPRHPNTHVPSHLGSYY
Procedure, shortened: (§1)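 After expression in yeast as GST fusions, human transcription factors were bound to glutathione beads, DNA-barcoded and mixed with a tag-only sample. The pools were incubated with 200 nmole of a 16-mer random double-stranded DNA library in Tris/NaCl/DTT/glycerol buffer (30 min, room temperature), washed and crosslinked with 0.1% formaldehyde. Proximity ligation with BsaI/T4 ligase ran for 1 h at 37 °C, before PCR amplification and sequencing on an Illumina NextSeq500. Binding signal is a hexamer's read frequency for a factor divided by its frequency for the tag-only sample.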

GABPA = target: T2, GABPA (Homo sapiens, UniProt Q06546 1-454); conditions: protein: recombinant; tags: N-terminal GST; dsDNA, one strand shown
T2 sequence: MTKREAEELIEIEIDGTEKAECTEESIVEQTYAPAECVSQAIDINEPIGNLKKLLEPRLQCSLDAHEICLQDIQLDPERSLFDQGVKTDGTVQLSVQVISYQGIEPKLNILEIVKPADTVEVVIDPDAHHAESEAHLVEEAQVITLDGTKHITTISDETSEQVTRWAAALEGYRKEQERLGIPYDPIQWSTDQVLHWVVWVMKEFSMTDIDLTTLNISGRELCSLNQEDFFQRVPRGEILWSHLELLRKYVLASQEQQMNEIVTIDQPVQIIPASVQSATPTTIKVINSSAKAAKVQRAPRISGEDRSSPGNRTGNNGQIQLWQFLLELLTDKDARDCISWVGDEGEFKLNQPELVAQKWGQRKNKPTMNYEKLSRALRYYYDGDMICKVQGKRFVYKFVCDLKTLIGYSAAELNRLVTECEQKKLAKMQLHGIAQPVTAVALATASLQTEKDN
Procedure, shortened: as §1

ERG = target: T3, ERG (Homo sapiens, UniProt P11308 1-479); conditions: protein: recombinant; tags: N-terminal GST; dsDNA, one strand shown
T3 sequence: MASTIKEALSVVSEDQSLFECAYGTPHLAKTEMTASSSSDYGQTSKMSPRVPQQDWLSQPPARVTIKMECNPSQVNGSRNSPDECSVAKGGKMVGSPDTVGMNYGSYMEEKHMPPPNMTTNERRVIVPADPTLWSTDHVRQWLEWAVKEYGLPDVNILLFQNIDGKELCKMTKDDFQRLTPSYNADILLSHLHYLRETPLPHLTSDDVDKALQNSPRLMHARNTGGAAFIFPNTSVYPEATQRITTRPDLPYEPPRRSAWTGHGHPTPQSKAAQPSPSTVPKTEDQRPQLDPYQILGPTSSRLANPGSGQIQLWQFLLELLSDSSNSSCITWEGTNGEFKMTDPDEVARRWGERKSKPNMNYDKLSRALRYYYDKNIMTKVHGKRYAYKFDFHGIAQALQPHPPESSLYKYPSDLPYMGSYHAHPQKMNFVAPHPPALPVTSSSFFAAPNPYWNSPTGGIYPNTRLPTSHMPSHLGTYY
Procedure, shortened: as §1

ELF1 = ELF1 (Homo sapiens, UniProt P32519 1-619); conditions: protein: recombinant; tags: N-terminal GST; dsDNA, one strand shown
Procedure, shortened: as §1

EHF = target: T4, EHF (Homo sapiens, UniProt Q9NZC4 1-300); conditions: protein: recombinant; tags: N-terminal GST; dsDNA, one strand shown
T4 sequence: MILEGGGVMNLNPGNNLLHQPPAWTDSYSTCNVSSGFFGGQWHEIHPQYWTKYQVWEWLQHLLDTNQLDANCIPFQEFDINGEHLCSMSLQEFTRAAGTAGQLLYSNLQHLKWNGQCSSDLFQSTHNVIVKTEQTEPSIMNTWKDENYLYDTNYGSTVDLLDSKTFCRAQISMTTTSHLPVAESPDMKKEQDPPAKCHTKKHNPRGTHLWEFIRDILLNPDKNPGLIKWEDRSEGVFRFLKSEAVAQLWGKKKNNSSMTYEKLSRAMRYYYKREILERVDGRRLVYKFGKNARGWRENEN
Procedure, shortened: as §1

SPI1 = SPI1 (Homo sapiens, UniProt P17947 1-270); conditions: protein: recombinant; tags: N-terminal GST; dsDNA, one strand shown
Procedure, shortened: as §1

SPIB = SPIB (Homo sapiens, UniProt Q01892 1-262); conditions: protein: recombinant; tags: N-terminal GST; dsDNA, one strand shown
Procedure, shortened: as §1

FEV = target: T5, FEV (Homo sapiens, UniProt Q99581 1-238); conditions: protein: recombinant; tags: N-terminal GST; dsDNA, one strand shown
T5 sequence: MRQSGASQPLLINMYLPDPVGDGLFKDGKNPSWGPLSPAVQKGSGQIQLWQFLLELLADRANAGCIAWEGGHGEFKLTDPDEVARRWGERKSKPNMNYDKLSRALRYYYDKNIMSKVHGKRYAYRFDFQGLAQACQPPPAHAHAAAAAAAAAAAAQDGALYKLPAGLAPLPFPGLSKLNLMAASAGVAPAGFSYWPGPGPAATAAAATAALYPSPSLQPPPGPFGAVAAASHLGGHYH
Procedure, shortened: as §1

ETV5 = ETV5 (Homo sapiens, UniProt P41161 1-510); conditions: protein: recombinant; tags: N-terminal GST; dsDNA, one strand shown
Procedure, shortened: as §1

HSF1 = HSF1 (Homo sapiens, UniProt Q00613 1-529); conditions: protein: recombinant; tags: N-terminal GST; chain copies: 3; dsDNA, one strand shown
Procedure, shortened: as §1

SPIC = target: T6, SPIC (Homo sapiens, UniProt Q8N5J4 1-248); conditions: protein: recombinant; tags: N-terminal GST; dsDNA, one strand shown
T6 sequence: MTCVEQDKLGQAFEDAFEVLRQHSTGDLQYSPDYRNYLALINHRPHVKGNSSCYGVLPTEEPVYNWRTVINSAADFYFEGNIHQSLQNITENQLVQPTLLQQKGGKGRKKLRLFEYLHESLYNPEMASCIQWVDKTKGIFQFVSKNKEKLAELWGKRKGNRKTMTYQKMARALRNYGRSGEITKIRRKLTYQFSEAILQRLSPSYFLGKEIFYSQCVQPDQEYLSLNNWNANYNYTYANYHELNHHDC
Procedure, shortened: as §1

ELF4 = ELF4 (Homo sapiens, UniProt Q99607 1-663); conditions: protein: recombinant; tags: N-terminal GST; dsDNA, one strand shown
Procedure, shortened: as §1

ELK4 = target: T7, ELK4 (Homo sapiens, UniProt P28324-2 1-405); conditions: protein: recombinant; tags: N-terminal GST; dsDNA, one strand shown
T7 sequence: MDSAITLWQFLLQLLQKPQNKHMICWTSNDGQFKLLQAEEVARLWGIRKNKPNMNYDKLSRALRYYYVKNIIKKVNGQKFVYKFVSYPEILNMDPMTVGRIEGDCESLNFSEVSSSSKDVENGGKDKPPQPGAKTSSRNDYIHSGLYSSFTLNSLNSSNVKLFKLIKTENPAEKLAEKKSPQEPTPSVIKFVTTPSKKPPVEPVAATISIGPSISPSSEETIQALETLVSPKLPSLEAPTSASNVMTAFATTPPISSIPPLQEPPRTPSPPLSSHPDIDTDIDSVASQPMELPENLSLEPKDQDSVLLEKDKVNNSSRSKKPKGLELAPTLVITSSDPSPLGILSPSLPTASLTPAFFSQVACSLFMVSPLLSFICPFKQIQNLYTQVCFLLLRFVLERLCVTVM
Procedure, shortened: as §1

ETV2 = target: T8, ETV2 (Homo sapiens, UniProt O00321 1-342); conditions: protein: recombinant; tags: N-terminal GST; dsDNA, one strand shown
T8 sequence: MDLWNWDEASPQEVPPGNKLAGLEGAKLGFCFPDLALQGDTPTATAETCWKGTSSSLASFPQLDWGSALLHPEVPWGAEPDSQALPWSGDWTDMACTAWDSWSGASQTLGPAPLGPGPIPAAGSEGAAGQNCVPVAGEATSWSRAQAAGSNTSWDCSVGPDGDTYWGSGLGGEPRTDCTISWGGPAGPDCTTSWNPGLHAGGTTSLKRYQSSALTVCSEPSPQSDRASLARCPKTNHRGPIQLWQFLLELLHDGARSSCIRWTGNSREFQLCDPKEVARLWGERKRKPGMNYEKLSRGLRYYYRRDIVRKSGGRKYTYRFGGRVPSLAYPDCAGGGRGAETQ
Procedure, shortened: as §1

ELF3 = target: T9, ELF3 (Homo sapiens, UniProt P78545 1-371); conditions: protein: recombinant; tags: N-terminal GST; dsDNA, one strand shown
T9 sequence: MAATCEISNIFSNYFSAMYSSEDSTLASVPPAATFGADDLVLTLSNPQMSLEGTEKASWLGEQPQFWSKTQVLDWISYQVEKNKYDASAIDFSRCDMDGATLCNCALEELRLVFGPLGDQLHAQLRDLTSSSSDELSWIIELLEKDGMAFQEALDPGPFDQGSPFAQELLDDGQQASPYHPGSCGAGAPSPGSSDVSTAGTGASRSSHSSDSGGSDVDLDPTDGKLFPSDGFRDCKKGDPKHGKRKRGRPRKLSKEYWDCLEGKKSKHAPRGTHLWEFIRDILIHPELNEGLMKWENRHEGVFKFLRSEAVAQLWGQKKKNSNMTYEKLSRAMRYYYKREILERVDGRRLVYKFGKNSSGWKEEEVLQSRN
Procedure, shortened: as §1

CRX = CRX (Homo sapiens, UniProt O43186 1-299); conditions: protein: recombinant; tags: N-terminal GST; dsDNA, one strand shown
Procedure, shortened: as §1

ETV1 = ETV1 (Homo sapiens, UniProt P50549 1-477); conditions: protein: recombinant; tags: N-terminal GST; dsDNA, one strand shown
Procedure, shortened: as §1

Sequence of HSF1 (Q00613 whole entry): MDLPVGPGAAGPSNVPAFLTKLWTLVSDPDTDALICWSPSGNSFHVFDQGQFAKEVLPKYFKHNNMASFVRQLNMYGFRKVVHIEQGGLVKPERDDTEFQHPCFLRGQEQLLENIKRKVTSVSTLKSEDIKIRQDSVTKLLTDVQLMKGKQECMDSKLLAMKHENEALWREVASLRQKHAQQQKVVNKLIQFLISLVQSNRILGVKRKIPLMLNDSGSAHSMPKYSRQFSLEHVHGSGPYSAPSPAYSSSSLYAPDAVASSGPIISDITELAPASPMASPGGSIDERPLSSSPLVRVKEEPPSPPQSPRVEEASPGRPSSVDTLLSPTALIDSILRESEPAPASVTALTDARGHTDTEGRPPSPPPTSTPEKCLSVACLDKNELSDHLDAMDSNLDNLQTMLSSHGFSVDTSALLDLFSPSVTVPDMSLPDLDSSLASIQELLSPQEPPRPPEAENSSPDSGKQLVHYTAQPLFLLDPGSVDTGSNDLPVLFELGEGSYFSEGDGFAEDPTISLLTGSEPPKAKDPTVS
Sequence of ETV5 (P41161 whole entry): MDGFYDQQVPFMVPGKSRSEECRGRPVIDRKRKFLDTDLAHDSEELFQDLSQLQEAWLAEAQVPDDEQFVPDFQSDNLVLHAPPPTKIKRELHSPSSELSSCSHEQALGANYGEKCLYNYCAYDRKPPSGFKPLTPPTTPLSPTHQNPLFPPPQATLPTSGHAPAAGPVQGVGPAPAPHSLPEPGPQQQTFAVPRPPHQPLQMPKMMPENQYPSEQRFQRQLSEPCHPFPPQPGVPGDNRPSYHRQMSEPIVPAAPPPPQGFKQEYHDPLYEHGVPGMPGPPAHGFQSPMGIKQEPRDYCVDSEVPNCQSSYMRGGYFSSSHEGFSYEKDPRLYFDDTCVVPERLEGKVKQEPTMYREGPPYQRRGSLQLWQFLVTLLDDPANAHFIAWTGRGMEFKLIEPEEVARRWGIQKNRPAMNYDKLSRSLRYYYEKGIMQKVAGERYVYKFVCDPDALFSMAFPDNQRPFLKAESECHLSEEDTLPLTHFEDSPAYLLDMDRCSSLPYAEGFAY
Sequence of CRX (O43186 whole entry): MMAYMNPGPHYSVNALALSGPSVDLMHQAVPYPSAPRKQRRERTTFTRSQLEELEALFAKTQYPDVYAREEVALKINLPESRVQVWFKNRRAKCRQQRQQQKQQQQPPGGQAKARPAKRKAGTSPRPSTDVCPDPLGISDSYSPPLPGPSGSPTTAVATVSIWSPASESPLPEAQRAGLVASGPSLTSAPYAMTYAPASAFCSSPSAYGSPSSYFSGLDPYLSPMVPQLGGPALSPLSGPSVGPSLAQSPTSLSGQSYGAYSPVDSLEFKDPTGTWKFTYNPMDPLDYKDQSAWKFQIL
Sequence of ETV1 (P50549 whole entry): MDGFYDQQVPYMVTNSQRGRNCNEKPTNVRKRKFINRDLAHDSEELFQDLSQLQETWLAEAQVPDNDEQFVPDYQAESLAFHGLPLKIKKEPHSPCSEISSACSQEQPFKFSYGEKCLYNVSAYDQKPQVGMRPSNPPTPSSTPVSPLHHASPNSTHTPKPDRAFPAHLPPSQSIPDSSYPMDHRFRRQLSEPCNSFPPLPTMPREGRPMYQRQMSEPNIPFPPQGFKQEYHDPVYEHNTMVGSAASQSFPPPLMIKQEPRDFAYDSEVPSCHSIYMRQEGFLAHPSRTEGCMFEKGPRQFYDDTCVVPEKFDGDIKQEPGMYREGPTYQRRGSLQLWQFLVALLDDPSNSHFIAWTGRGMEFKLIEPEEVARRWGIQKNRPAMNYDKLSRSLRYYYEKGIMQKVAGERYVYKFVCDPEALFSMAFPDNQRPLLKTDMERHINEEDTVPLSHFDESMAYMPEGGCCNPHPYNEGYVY
Sequence of ELF1 (P32519 whole entry): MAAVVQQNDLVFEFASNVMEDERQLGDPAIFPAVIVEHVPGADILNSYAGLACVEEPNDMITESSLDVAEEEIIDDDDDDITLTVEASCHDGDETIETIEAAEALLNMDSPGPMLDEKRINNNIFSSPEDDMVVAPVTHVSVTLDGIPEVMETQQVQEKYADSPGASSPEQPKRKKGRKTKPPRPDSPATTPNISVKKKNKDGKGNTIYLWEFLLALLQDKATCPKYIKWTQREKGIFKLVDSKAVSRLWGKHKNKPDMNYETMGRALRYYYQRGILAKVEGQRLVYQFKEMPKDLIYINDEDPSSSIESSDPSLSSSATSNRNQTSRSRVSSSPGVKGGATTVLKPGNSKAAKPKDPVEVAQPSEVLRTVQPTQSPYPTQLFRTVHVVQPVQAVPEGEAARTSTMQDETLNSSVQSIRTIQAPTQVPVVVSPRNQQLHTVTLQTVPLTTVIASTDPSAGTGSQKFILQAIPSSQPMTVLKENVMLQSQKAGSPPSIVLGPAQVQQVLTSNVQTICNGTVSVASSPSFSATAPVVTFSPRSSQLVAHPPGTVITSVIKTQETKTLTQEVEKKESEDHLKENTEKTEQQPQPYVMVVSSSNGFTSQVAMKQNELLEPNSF
Sequence of SPIB (Q01892 whole entry): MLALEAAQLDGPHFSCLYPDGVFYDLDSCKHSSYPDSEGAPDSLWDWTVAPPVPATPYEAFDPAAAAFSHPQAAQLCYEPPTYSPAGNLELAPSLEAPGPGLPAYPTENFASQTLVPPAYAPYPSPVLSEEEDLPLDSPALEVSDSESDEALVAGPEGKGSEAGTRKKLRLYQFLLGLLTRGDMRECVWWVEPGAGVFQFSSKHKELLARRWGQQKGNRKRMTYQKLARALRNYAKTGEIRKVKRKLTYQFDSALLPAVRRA
Sequence of ELF4 (Q99607 whole entry): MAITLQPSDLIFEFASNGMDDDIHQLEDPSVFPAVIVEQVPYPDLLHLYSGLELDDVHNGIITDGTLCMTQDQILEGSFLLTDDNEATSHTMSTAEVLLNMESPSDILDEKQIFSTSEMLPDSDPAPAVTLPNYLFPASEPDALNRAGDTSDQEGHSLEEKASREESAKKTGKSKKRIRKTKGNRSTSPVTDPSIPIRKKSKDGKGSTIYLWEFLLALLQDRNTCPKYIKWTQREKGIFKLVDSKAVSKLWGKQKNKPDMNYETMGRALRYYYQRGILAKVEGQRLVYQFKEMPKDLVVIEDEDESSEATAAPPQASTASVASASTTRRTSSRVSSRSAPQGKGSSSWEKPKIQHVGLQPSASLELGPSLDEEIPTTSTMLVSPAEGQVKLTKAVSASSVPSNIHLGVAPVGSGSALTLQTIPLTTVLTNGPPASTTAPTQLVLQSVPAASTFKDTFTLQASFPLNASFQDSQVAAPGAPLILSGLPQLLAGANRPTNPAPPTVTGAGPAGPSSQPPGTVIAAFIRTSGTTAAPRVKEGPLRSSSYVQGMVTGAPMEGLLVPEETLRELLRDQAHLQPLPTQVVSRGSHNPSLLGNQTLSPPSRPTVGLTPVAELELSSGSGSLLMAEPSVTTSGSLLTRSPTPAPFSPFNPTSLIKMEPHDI

**Q.** GTGGCT was tested. Which binding signal (FLI1) did it give?
**A.** Its binding signal is 1.23 fold enrichment (6-mer frequency, TF over GST control).

**Q.** And the binding signal (GABPA)?
**A.** Its binding signal is 1.27 fold enrichment (6-mer frequency, TF over GST control).

**Q.** What about the binding signal (ERG) of the same sequence?
**A.** The binding signal was 1.19 fold enrichment (6-mer frequency, TF over GST control).

**Q.** What about the binding signal (ELF1) of the same sequence?
**A.** The binding signal was 1.11 fold enrichment (6-mer frequency, TF over GST control).

**Q.** And the binding signal (EHF)?
**A.** Its binding signal is 1.22 fold enrichment (6-mer frequency, TF over GST control).

**Q.** And the binding signal (SPI1)?
**A.** The binding signal was 1.3 fold enrichment (6-mer frequency, TF over GST control).

**Q.** What about the binding signal (SPIB) of the same sequence?
**A.** Its binding signal is 1.18 fold enrichment (6-mer frequency, TF over GST control).

**Q.** And the binding signal (FEV)?
**A.** The binding signal was 1.19 fold enrichment (6-mer frequency, TF over GST control).

**Q.** And the binding signal (ETV5)?
**A.** Its binding signal is 1.13 fold enrichment (6-mer frequency, TF over GST control).

**Q.** And the binding signal (HSF1)?
**A.** Its binding signal is 1.05 fold enrichment (6-mer frequency, TF over GST control).

**Q.** And the binding signal (SPIC)?
**A.** The binding signal was 1.23 fold enrichment (6-mer frequency, TF over GST control).

**Q.** And the binding signal (ELF4)?
**A.** The binding signal was 1.1 fold enrichment (6-mer frequency, TF over GST control).

**Q.** What about the binding signal (ELK4) of the same sequence?
**A.** The binding signal was 1.31 fold enrichment (6-mer frequency, TF over GST control).

**Q.** And the binding signal (ETV2)?
**A.** Its binding signal is 1.17 fold enrichment (6-mer frequency, TF over GST control).

**Q.** And the binding signal (ELF3)?
**A.** Its binding signal is 1.26 fold enrichment (6-mer frequency, TF over GST control).

**Q.** And the binding signal (CRX)?
**A.** Its binding signal is 1.18 fold enrichment (6-mer frequency, TF over GST control).

**Q.** And the binding signal (ETV1)?
**A.** The binding signal was 1.19 fold enrichment (6-mer frequency, TF over GST control).
